Activity calls are given as the source filed them. The calls were made as follows: active = hit-call score of the fitted dose curve at least 0.9, where 1 is the maximum; inactive = score below 0.9.
Read-out: E-selectin (Homo sapiens) (UniProt P16581)
Assay: BSK_LPS_Eselectin: BioMAP Diversity Plus: LPS Assay for Eselectin Biomarker Activity (AID 2283077)
Conditions: primary human HUVEC with PBMC; actives raise or lower the signal
Procedure: BSK_LPS is a cell-based, multiplexed-readout assay that uses umbilical vein endothelium and peripheral blood mononuclear cells, a human vascular primary cell co-culture, with measurements taken at 24 hours after chemical dosing in a 96-well plate.BSK_LPS_Eselectin is an assay component measured in the BSK_LPS assay. It measures E-selectin antibody related to regulation of gene expression using ELISA technology.Data from the assay component BSK_LPS_Eselectin was analyzed into 1 assay endpoint. This assay endpoint, BSK_LPS_Eselectin, was analyzed with bidirectional fitting relative to DMSO as the negative control and baseline of activity. Using a type of binding reporter, gain or loss-of-signal activity can be used to understand changes in the signaling as they relate to the gene SELE. Furthermore, this assay endpoint can be referred to as a primary readout, because this assay has produced multiple assay endpoints where this one serves a signaling function. To generalize the intended target to other relatable targets, this assay endpoint is annotated to the cell adhesion molecules intended target family, where the subfamily is selectins.
The levels of cell surface (or secreted, indicated by the prefix "s") biomarker endpoints were measured by ELISA. Overt cytotoxicity to cells in confluent adherent cultures (all systems other than the BT system) was assessed by measuring total protein levels using sulforhodamine B (SRB) staining in parallel cultures at the time of biomarker measurements, indicated as SRB endpoints. For proliferation assays for adherent cell types, individual cell types are cultured at sub-confluence and relative cell numbers quantified by SRB staining at time points optimized for each system (48 h: 3C and CASM3C systems; 72 h: BT and HDF3CGF systems; 96 h: SAg system). SRB was performed by staining cells with 0.1% SRB after fixation with 10% TCA and reading wells at 560 nm.Viability and proliferation of PBMC (T cells) was quantified by Alamar Blue reduction for the SAg and BT systems. For PBMC viability (referred to as PBMC Cytotoxicity within the assay endpoint names), cells were plated (75,000/well in a 96-well plate) and then chemical samples added for 1 h before addition of activators, SEB and TSST-1 (20 ng/mL final concentration each). Cells were incubated for 90 h. Then, Alamar Blue (20 uL/well) (Invitrogen, Cat DAL1100) was added for 6 h, and the plates were read with a fluorescence microplate reader at 546/580 nm (excitation/emission). For PBMC proliferation, cells were plated and activated as above but incubated for only 16 h prior to addition of Alamar Blue. Plates were read after 6 h.

E-selectin (Homo sapiens), sequence (P16581 whole entry, looked up): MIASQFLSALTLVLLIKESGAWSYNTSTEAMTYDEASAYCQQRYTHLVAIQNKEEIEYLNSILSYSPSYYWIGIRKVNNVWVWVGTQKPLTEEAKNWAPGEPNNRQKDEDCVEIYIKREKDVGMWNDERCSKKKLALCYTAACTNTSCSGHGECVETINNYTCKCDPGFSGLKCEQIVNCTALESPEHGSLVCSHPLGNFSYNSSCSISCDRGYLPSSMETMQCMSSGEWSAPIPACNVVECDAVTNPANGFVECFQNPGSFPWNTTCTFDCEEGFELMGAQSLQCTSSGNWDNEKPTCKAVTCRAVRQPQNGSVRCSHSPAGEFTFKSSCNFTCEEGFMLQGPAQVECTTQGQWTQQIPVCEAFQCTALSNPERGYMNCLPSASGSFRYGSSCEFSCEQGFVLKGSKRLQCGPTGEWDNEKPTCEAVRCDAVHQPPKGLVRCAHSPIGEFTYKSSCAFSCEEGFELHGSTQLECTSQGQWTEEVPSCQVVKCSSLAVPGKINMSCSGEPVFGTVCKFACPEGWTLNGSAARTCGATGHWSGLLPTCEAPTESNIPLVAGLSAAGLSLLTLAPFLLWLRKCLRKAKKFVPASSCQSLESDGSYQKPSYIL

Row | SMILES | AC50 | outcome
1 | OC(c1ccc(Cl)cc1)(c1ccc(Cl)cc1)C(Cl)(Cl)Cl | 30.9 µM (active) | 
2 | CS(=O)(=O)c1ccc(C(=O)C2C(=O)CCCC2=O)c([N+](=O)[O-])c1 |  | inactive
3 | CS(=O)(=O)c1cc(C(F)(F)F)ccc1C(=O)c1cnoc1C1CC1 |  | inactive
4 | Cc1cc(C)nc(Nc2ccccc2)n1 |  | inactive
5 | COP(=S)(OC)SCn1nnc2ccccc2c1=O |  | inactive
6 | CO/N=C(/C1=NOCCO1)c1ccccc1Oc1ncnc(Oc2ccccc2Cl)c1F | 15.2 µM (active) | 
7 | COP(=O)(OC)O/C(C)=C/C(=O)N(C)C |  | inactive
8 | CC(C)(C)C(=O)C(Oc1ccc(Cl)cc1)n1cncn1 (stereo not given) |  | inactive
9 | CCNC(=O)NC(=O)C(C#N)=NOC |  | inactive
10 | Cc1ccc(N=CN(C)C=Nc2ccc(C)cc2C)c(C)c1 | 31.1 µM (active) | 
11 | N#Cc1c[nH]cc1-c1cccc2c1OC(F)(F)O2 |  | inactive
12 | CN/C(=N\[N+](=O)[O-])NCc1cnc(Cl)s1 |  | inactive
13 | CCCCC(O)(Cn1cncn1)c1ccc(Cl)cc1Cl (stereo not given) |  | inactive
14 | CC1(C)CON(Cc2ccccc2Cl)C1=O |  | inactive
15 | Cc1nc(N(C)C)nc(OC(=O)N(C)C)c1C |  | inactive
16 | COCc1cnc(C2=NC(C)(C(C)C)C(=O)N2)c(C(=O)O)c1 (stereo not given) |  | inactive
17 | CC(C)Nc1nc(Cl)nc(NC(C)C)n1 |  | inactive
18 | CCN(CC)c1nc(C)cc(OP(=S)(OC)OC)n1 |  | inactive
19 | O=C1C2CC=CCC2C(=O)N1SC(Cl)(Cl)Cl (stereo not given) | 29.5 µM (active) | 
20 | CCOP(=S)(OCC)Oc1nc(Cl)n(C(C)C)n1 |  | inactive

Row | SMILES | AC50 | outcome
21 | O=C(O)c1c(Cl)ccc2cc(Cl)cnc12 |  | inactive
22 | CCCCOCN(C(=O)CCl)c1c(CC)cccc1CC | 31.3 µM (active) | 
23 | CSC(=O)c1c(C(F)F)nc(C(F)(F)F)c(C(=O)SC)c1CC(C)C | 5.05 µM (active) | 
24 | Clc1cccc(C(Cl)(Cl)Cl)n1 |  | inactive
25 | Cn1c(-c2ccccc2)cc(-c2ccccc2)[n+]1C |  | inactive
26 | N#CN=C1SCCN1Cc1ccc(Cl)nc1 |  | inactive
27 | Nc1cnn(-c2ccccc2)c(=O)c1Cl |  | inactive
28 | COCC(C)N(C(=O)CCl)c1c(C)csc1C (stereo not given) |  | inactive
29 | COP(=S)(OC)Oc1ccc([N+](=O)[O-])c(C)c1 |  | inactive
30 | COC(=O)c1c(C(F)F)nc(C(F)(F)F)c(C2=NCCS2)c1CC(C)C |  | inactive
31 | C=C(C)CN(CC)c1c([N+](=O)[O-])cc(C(F)(F)F)cc1[N+](=O)[O-] |  | inactive
32 | COc1cc(Cl)c(OC)cc1Cl |  | inactive
33 | Cc1c(COC(=O)[C@@H]2[C@H](/C=C(\Cl)C(F)(F)F)C2(C)C)cccc1-c1ccccc1 |  | inactive
34 | CC(C)=CC1C(C(=O)OCc2coc(Cc3ccccc3)c2)C1(C)C (stereo not given) | 12.1 µM (active) | 
35 | COC(=O)NC(=S)Nc1ccccc1NC(=S)NC(=O)OC |  | inactive
36 | CC(C)N1C(=O)c2ccccc2NS1(=O)=O |  | inactive
37 | CC1(C)CCC(=Cc2ccc(Cl)cc2)C1(O)Cn1cncn1 (stereo not given) |  | inactive
38 | CNC(=O)N(C)c1nnc(C(C)(C)C)s1 |  | inactive
39 | CCC(C)n1c(=O)[nH]c(C)c(Br)c1=O (stereo not given) |  | inactive
40 | CCOP(=O)(OCC)Oc1nc(Cl)c(Cl)cc1Cl |  | inactive

From PubChem BioAssay (EPA / NIEHS)
